PLK1 PBD block: qHTS for Inhibitors of PLK1-PDB (polo-like kinase 1 - polo-box domain): Primary Screen; Serine/threonine-protein kinase PLK1 (Homo sapiens), P53350; Potency, µM, actives largely listed as inhibitors; AID 720504, 2013; 360,000 compounds, 2.8% hits; Plk1 PBD binding of FITC phosphopeptide, fluorescence polarization; further: series mostly up to about 57 µM; nearly all actives have a fitted effect of over 65% in size
PI5P4Ka inh: qHTS for Inhibitors of phosphatidylinositol 5-phosphate 4-kinase (PI5P4K); PI5P4Kalpha enzyme, ADP-Glo luminescence, 60 min; hits give low values; max response, %; 330,000 compounds, 1.2% hits; AID 652105, 2013; active means max response of -50% or lower; inconclusive means between -30% and -50%; inactive means -30% or higher; further: value at the top dose of about 77 µM
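ADP-Glo luminescence end-point read after a 60 min room-temperature kinase reaction of PI5P4Kalpha plus substrate, initiated with ATP at 5 microM final. Buffer: 0.038 M HEPES pH 7.4, EGTA, 0.1% CHAPS, 5% DMSO.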
G9a block: qHTS Assay for Inhibitors of Histone Lysine Methyltransferase G9a. Histone-lysine N-methyltransferase EHMT2 (Homo sapiens), Q96KQ7. Potency, µM (highest dose often 102 µM), actives largely listed as inhibitors. G9a H3K9 monomethylation, AlphaScreen, 2 h. 350,000 compounds, 8.8% hits; further: nearly all actives have a fitted effect of over 75% in size
Target sequence (Q96KQ7 913-1193 limits assumed): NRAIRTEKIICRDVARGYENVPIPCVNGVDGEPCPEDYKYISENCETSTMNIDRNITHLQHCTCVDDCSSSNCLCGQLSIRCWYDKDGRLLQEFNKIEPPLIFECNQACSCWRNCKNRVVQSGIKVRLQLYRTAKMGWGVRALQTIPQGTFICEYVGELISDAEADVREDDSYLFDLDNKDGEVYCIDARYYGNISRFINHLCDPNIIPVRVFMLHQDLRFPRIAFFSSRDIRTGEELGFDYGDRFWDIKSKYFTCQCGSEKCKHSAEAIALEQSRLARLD
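Signal arises when biotinylated H3K9 peptide, once monomethylated, bridges streptavidin donor and antibody-captured acceptor beads. Enzyme at 20 nM was preincubated 15 min with test compounds; peptide 500 nM and SAM 20 uM then reacted for 2 h.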
JMJD2A Tudor: qHTS Assay for Inhibitors of JMJD2A-Tudor Domain; AlphaScreen JMJD2A-Tudor / H3K4me3 peptide binding; Potency, µM (series often up to 114 µM), actives largely listed as inhibitors; 390,000 compounds, 4.4% hits; AID 504339, 2011; further: nearly all actives have a fitted effect of over 50% in size
BAZ2B block: qHTS Assay for Inhibitors of BAZ2B | Bromodomain adjacent to zinc finger domain protein 2B (Homo sapiens), Q9UIF8 | AlphaScreen BAZ2B-H3K14Ac peptide displacement | Potency, µM (doses to about 114 µM), hits mostly inhibitors | 360,000 compounds, 4.4% hits | AID 504333, 2011; further: nearly all actives have a fitted effect of over 60% in size
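Protein-peptide AlphaScreen: BAZ2B 50 nM, b-H3K14Ac 50 nM, 1x PBS pH 7.4 + 0.01% Tween-20. Preincubation 30 min RT; cpd 30 min RT (top 110 uM); beads 20 min RT, light-protected.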
HP1b chromo inh: HTS for Inhibitors of HP1-beta Chromodomain Interactions with Methylated Histone Tails | AlphaScreen HP1-beta / biotin-H3K9me3 peptide binding | AID 540317, 2011 | Potency, µM (top dose mostly 114 µM), hits mostly inhibitors | Chromobox protein homolog 1 (Homo sapiens), P83916 | 390,000 compounds, 0.56% hits; further: nearly all actives have a fitted effect of over 70% in size
Target sequence (P83916 whole entry, looked up): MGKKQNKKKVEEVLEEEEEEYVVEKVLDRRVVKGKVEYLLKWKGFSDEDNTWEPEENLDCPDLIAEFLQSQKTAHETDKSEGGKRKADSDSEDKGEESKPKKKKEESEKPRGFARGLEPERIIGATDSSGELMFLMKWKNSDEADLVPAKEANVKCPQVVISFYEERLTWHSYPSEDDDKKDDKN
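AlphaScreen: HP1-beta (50 nM) preformed 30 min with biotin-H3(1-18)K9me3 peptide (50 nM) in PBS pH 7.4, 0.01% Tween-20. Compound added for 30 min at RT, then streptavidin donor/nickel chelate acceptor beads (10 ug/mL) for 30 min.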
A number is an active result; 0 = inactive; ? = inconclusive; - = no result given; [ ] = remark or other dose. The list is not random: actives were taken first. Their share in the collection is about 12%. Unless noted, the call rests on the fitted dose curve; in most records, active means well fitted curve in the direction sought with a large enough effect; inconclusive means small, poorly fitted or top-dose-only effect, or another doubt; inactive means no such curve, though single readings can be large; an effect the other way counts as inactive or inconclusive.

SMILES	PLK1 PBD block	PI5P4Ka inh	G9a block	JMJD2A Tudor	BAZ2B block	HP1b chromo inh
O=C(CN1CCN(S(=O)(=O)c2ccccc2F)CC1)Nc1ccnn1C1CCCC1	0	0	0[2.33 µM]	0	0	0
O=S(=O)(c1ccc(Cl)cc1)N1CCN(Cc2ccncc2)CC1	0	0	0	0	0	0
Brc1ccc(-c2noc(COc3ccc4c(c3)CCC4)n2)o1	0	0	22.4µM	0	56.2µM	0
CCc1ccc(-c2nc(CS(=O)CC(=O)NC3CC3)c(C)o2)cc1 (configuration not stated)	0	0	?	0	0	0
CC(=O)C1=C(O)C(=O)N(CC(=O)O)C1c1ccccc1Cl (configuration not stated)	0	0	50µM	?	71µM	0
C=CCc1ccc(OCCOCCNCCOC)c(OC)c1	0	0	0	0	0	0
C/C(=N\NC(=O)COc1ccccc1-c1ccccc1)c1ccccn1	0	0	0	0	56.2µM	0
O=C(NCc1cccc(C(F)(F)F)c1)c1csc([C@@H]2C[C@H](O)[C@@H](CO)O2)n1	0	0	-	-	-	-
CCOC(=O)CSc1ccc2nnc(-c3ccncc3)n2n1	0	0	?	0	0	0
O=C(Cc1ccc(Cl)cc1)Nc1nnc2n1CCS2	-	-	?	?	56µM	0
CCc1cc(=O)oc2c(CN3CCN(C)CC3)c(O)ccc12	0	0	0[2.33 µM]	0	0	0
COc1ccc(Cl)cc1NC(=O)c1cc2nc(-c3ccc(C)cc3)cc(C(F)(F)F)n2n1	-	-	0	0	0	0
C/C(=N\NC(=O)c1ccc(F)cc1)c1ccc(N2CCOCC2)cc1	0	0	0	0	0	0
CCN1C(=O)N[C@@H](c2cccc(C(F)(F)F)c2)C(C(=O)OC)=C1C	0	0	-	0	-	0
COc1ccc(CCNC(=O)COc2ccc([N+](=O)[O-])cc2)cc1	19µM	0	0	0[11.4 µM]	0	0
CC(=O)Nc1sc2c(c1C#N)CCN(Cc1ccccc1)C2	0	0	-	0	0	0
CCOC(=O)[C@]12CCC=C1N(Cc1ccc3c(c1)OCO3)C(=O)[C@H](CC(=O)N1CCOCC1)C2	0	0	-	-	-	-
O=C(CSCC(=O)Nc1ccccc1)N/N=C/c1c(O)ccc2ccccc12	0	-	1.58µM	0	0	0
CC(OC(=O)C1=COCCO1)C(=O)Nc1ccc(Cl)cn1 (configuration not stated)	0	0	0	0	0	0
COc1ccc(N2CC(C)Cn3c2nc2c3c(=O)n(Cc3ccc(C)cc3)c(=O)n2C)c(OC)c1 (configuration not stated)	0	0	35µM	?	-	0
Cc1ccc(C(=O)NCCc2sc(C)nc2C)cc1	0	0	0	0	0	0
Nc1nc2sc3c(c2cc1C(=O)N1CCOCC1)CCCC3	0	0	?	14µM	0	0
CCn1ncc(NC(=S)Nc2ccc(OC)c(OC)c2)c1C(N)=O	0	0	45µM	?	79µM	0
O=S(=O)(c1ccc2nc(Nc3ccccc3)ccc2c1)N1CCCCC1	0	0	-	28µM	40µM	0
O=c1ccc2cc(S(=O)(=O)Nc3ccc(Br)cc3)ccc2o1	0	0	0	0	?	0
SMILES	PLK1 PBD block	PI5P4Ka inh	G9a block	JMJD2A Tudor	BAZ2B block	HP1b chromo inh
C=CCc1ccccc1OCC(O)CN1CCN(c2ccc(OC)cc2)CC1 (configuration not stated)	0	0	?	18µM	50µM	?
COc1ccc(N2CCN(Cc3cc4c(cc3Br)OCCO4)CC2)cc1	0	0	28µM	22µM	13µM	?
O=C(O)c1ccc(N2C(=O)CC(N3CCN(c4ccc(Cl)cc4)CC3)C2=O)cc1 (configuration not stated)	0	0	44.7µM	0	?	0
COC(=O)C1CCC(=O)N1C(c1ccc(OC)cc1)c1cc(OC)c(OC)c(OC)c1 (configuration not stated)	0	0	-	0	-	0
COC(=O)c1cc(=O)n(Cc2cccs2)c(=Nc2ccc(F)cc2)s1	0	0	-	0	?	0
COc1ccc(-c2nc(-n3c(C)c(C(C)=O)c(C(C)=O)c3C)sc2C)cc1	0	-	?	?	?	0
COc1ccccc1/C=C/C1=NC(=C\C=C/c2ccccc2)/C(=O)O1	0	0	?	56.2µM	?	?
O=C(O)CCn1cc(/C=C\C(=O)c2ccc(Cl)cc2)c(-c2cccc(Br)c2)n1	23.8µM	0	0	0	?	0
CCCCN(CC)CCNC(=O)C1CCN(c2nnc(C)c3c(C)n(-c4ccc(C)cc4)nc23)CC1	-	-	?	0	0	0
Cc1ccc(-c2cc(C(=O)OCC(=O)N(C)C3CCS(=O)(=O)C3)c3ccccc3n2)c(C)c1 (configuration not stated)	0	0	0	0	0	0
Cc1cc(C)c(NC(=O)CSCc2c(C)noc2C)c(Cl)c1	0	0	40µM	0	0	0
Cc1cc(C)cc(C(=O)NCC(=O)OCC(=O)N(C)c2ccccc2)c1	24µM	0	0	50µM	-	0
COc1cccc(Cn2c(=O)n(-c3cccc(Cl)c3)c(=O)c3c4c(sc32)CN(C(C)=O)CC4)c1	-	-	0	0	0	0
N#C/C(=C\c1ccc(O)c(O)c1)C(=O)NCCc1ccccc1	0	0	9.5µM	?	11µM	?
CCCc1sc(N)nc1-c1ccc(C)cc1	0	0	56µM	?	?	0
CN(C)S(=O)(=O)c1cc(NC(=O)CN2CCN(c3ccc(O)cc3)CC2)ccc1Cl	0	0	4µM	0	?	0
CCOc1ccc(S(=O)(=O)N2CCN(C(=O)c3cc4ccccc4o3)CC2)cc1	0	0	-	0	-	0
O=c1c(CCc2ccccc2)nc2cnc(Oc3ccccc3)nc2n1C1CC1	-	-	0[0.501 µM]	-	-	-
Cc1cc(-c2n[nH]c(=S)n2/N=C/c2cc([N+](=O)[O-])ccc2Cl)n[nH]1	0	0	1.8µM	7.9µM	?	?
O=C(Nc1nc(-c2ccccn2)cs1)C1COc2ccccc2O1 (configuration not stated)	0	0	0	56µM	20µM	0
COc1ccc(Nc2nc(N)nc(CN3CCc4ccccc4C3)n2)cc1	?	0	?	?	50.1µM	0
Cc1cccc(C)c1NC(=O)C(C1CC1)n1c(=O)c(-c2cc3ccccc3[nH]2)nc2ccccc21 (configuration not stated)	0	0	-	-	-	-
CCCCCCCC/C=C\C/C=C\C/C=C\CCCC(=O)NCCO	-	-	0	-	-	-
Cn1c(=O)c2c(-c3ccccc3Br)n(C(C)(C)C)cc2n(C)c1=O	-	-	0	0	79µM	0
CCCCN(C)C(=O)C1CCN(CCCc2ccccc2)CC1	0	0	?	8.9µM	56µM	?
C#CCOCCOCCOCCNc1nc(N2CCN(C(=O)[C@H]([C@@H](C)CC)n3cc([C@@H](N)CC(C)C)nn3)CC2)nc(N2CCN(C(=O)[C@H](Cc3cc4ccccc4[nH]3)n3cc([C@@H](N)Cc4ccc(O)cc4)nn3)CC2)n1	0	0	0[12.7 µM]	56.2µM	50.1µM	0
O=c1c2ccccc2nc(COc2ccccc2)n1/N=C/c1ccc(O)cc1O	0	0	0	0	?	0

Screening results (PubChem BioAssay)
